Results: PubChem BioAssay AID434970 (Sanford-Burnham Center for Chemical Genomics, 2010)
The whole screen tested about 11,000 compounds, of which about 310 (2.8%) were called active. Rule as the data show it: active = activity change below about -85%; inactive = the rest. The full list was thinned out, with actives kept by preference. Starred links: 1 amine or outer side, 2 acyl side, 3 side chain; linkers in the order of their positions; H or OH if unused. Positions of bridges follow the written chain, without caps; N, C: chain ends. Non-standard residues stand in square brackets, D forms with d. Residues, ends and D or L forms follow the SMILES beside them. ξ: configuration not given here. hSer(Ph(2-I,4-NO2,6-CO)) = O=C([C@H](CCOc1c(I)cc([N+](=O)[O-])cc1C(=O)[*:3])N[*:1])[*:2]; ξD = NC(CC(=O)O)C(=O)O

System: intestinal alkaline phosphatase [Mus musculus]
Test: activators of mouse IAP, confirmation, biochemical, luminescence, single concentration (AID 434970)
Details: purified mouse IAP, CDP-Star luminescence, 30 min, at 10 µM; activation factor: measured here: IAP activation factor, stronger effect = higher value; activity change, negative = activation: stronger effect = lower value

Row | SMILES | activation factor | activity change, negative = activation
1 | Cc1onc(-c2ccccc2Cl)c1C(=O)OCC(=O)c1ccc2c(c1)OCCO2 | 0.972 | 2.85% (inactive)
2 | O=C(c1cc(-c2cccs2)on1)N1CCN(C(c2ccccc2)c2ccccc2)CC1 | 0.971 | 2.95% (inactive)
3 | Cc1cccc(-n2c(SCC(=O)Nc3ccc4c(c3)OCO4)nnc2-c2ccoc2C)c1 | 1.03 | -2.65% (inactive)
4 | COC(=O)C[C@H](NC(=O)Cn1cnc2c(NCc3ccccc3)ncnc21)C(=O)OC | 0.97 | 2.95% (inactive)
5 | COc1ccc(C2NCCO2)cc1OC (configuration not stated) | 0.954 | 4.65% (inactive)
6 | CCc1ccc(NC(=S)NC2CC3CCCC(C2)N3Cc2cccs2)cc1 (configuration not stated) | 1.88 | -87.8% (inactive)
7 | Cc1ccc2[nH]c3c(NCc4ccccc4)ncnc3c2c1 | 2.49 | -149% (active)
8 | CCN1Cc2cc(OC)ccc2-c2ccccc2S1(=O)=O | 1.15 | -14.7% (inactive)
9 | C[C@@H]1NC(=O)c2cc([N+](=O)[O-])cc(I)c2OCC[C@@H](C(=O)NC(CC(=O)O)C(N)=O)NC(=O)[C@H](CC(N)=O)NC1=O (some centres not stated) (AN[hSer(Ph(2-I,4-NO2,6-CO))][ξD]-NH2; lactam N-3) | 1.15 | -14.8% (inactive)
10 | CCCc1[nH]nc2c1C(Cc1ccccc1)C(C#N)=C(N)O2 (configuration not stated) | 0.921 | 7.85% (inactive)
11 | Cc1ccc(NC(=O)NC2CCCCCCC2)cc1C | 2.56 | -156% (active)
12 | Cc1cccc(N/C(N)=N/c2nc(C)cc(C)n2)c1 | 1.05 | -4.7% (inactive)
13 | COc1ccccc1C(=O)Nc1ccc(CN2CCCCC2)cc1 | 0.94 | 6% (inactive)
14 | C/C(=N\OCC(=O)N/N=C/c1ccccc1O)c1cccs1 | 1.01 | -1.25% (inactive)
15 | S=C(NCc1ccc(Cl)cc1Cl)NC1CCCCC1 | 1.93 | -93% (active)
16 | C[C@H](CO)N1C[C@H](C)[C@@H](CN(C)C(=O)Nc2ccccc2)Oc2ccc(NC(=O)NC3CCCCC3)cc2C1=O | 1.47 | -46.7% (inactive)
17 | CCc1ccc(NC(=O)Nc2cccc(OC)c2)cc1 | 1.62 | -62.5% (inactive)
18 | COc1ccc(CC(=O)N[C@@H]2c3ccccc3CC[C@@H]2OCc2ccccc2)cc1 | 1.19 | -18.9% (inactive)
19 | Cc1cccc(-n2nnc(C(=O)NC3CCCc4ccccc43)c2N)c1 (configuration not stated) | 1.01 | -1.4% (inactive)
20 | O=C(NCCc1ccccc1)c1nc2nc(-c3cccs3)cc(C(F)(F)F)n2n1 | 0.956 | 4.4% (inactive)
21 | C#CCOCCOCCOCCNc1nc(N2CCN(C(=O)CCCCCCCCCCNC(=O)[C@@H](CCC(=O)O)n3cc(CCCCCN)nn3)CC2)nc(N2CCN(C(=O)CCCCCCCCCCNC(=O)[C@H]([C@@H](C)CC)n3cc(CCCCCN)nn3)CC2)n1 | 2.75 | -176% (active)
22 | COc1ccccc1[C@H]1C(c2ccc(F)cc2)=NN(c2ccccc2)[C@@H]1CO | 1.49 | -48.9% (inactive)
23 | CCCC1C2C(=O)N(c3ccccc3OCC)C(=O)C2ON1c1ccccc1 (configuration not stated) | 1.1 | -9.6% (inactive)
24 | COC(=O)c1ccccc1NC(=O)CCS(=O)(=O)c1ccc(Br)s1 | 1.05 | -5% (inactive)
25 | COc1cc(CN(C2CC2)S(=O)(=O)c2ccccc2Br)cc(OC)c1 | 1.07 | -7.4% (inactive)
26 | O=C(Nc1cccc(Cl)c1)Nc1nnc(-c2ccccc2)o1 | 1.02 | -2.05% (inactive)

Row | SMILES | activation factor | activity change, negative = activation
27 | Oc1ccccc1C1=NOC(O)(C(F)F)C1 (configuration not stated) | 0.928 | 7.2% (inactive)
28 | COc1ccccc1CNC(=O)Cn1cccc1 | 0.944 | 5.65% (inactive)
29 | COCCN(C(=O)C(F)(F)F)C(C(=O)NC1CCCCC1)c1ccco1 (configuration not stated) | 0.978 | 2.15% (inactive)
30 | COc1ccc(NC(=O)Nc2ccc3c(c2)C(=O)N([C@H](C)CO)C[C@H](C)[C@@H](CN(C)S(=O)(=O)c2cccs2)O3)cc1 | 2.1 | -110% (active)
31 | S=C(NCc1cccc(Cl)c1)NC1CCCCC1 | 1.14 | -14.3% (inactive)
32 | Cc1ccc(S(=O)(=O)C2CCOC2=O)cc1 (configuration not stated) | 0.793 | 20.7% (inactive)
33 | CCn1c(NCc2ccc(N(C)C)cc2)nc2ccccc21 | 1.11 | -10.6% (inactive)
34 | CCOc1ccc(NC(=O)Nc2cc(C)ccc2OC)cc1 | 1.16 | -15.9% (inactive)
35 | CC(Cc1cccs1)NC(=O)Nc1ccc(Cl)c(Cl)c1 (configuration not stated) | 0.945 | 5.6% (inactive)
36 | CCOP(=O)(OCC)C(NC(=O)Nc1ccc(C)c(Cl)c1)c1ccccc1 (configuration not stated) | 2.59 | -159% (active)
37 | O=C(Nc1cccc(Cl)c1)N1CCCC1 | 1.09 | -8.6% (inactive)
38 | CCOc1ccc(CCNC(=O)c2cc(-c3ccccc3)c(N3CCOCC3)s2)cc1 | 2.1 | -110% (active)
39 | O=C(NOCc1ccccc1)c1ccccc1 | 0.948 | 5.2% (inactive)
40 | O=C(c1ccc[nH]1)N1O[C@@H]2C=C[C@H]1C2 | 0.951 | 4.9% (inactive)
41 | CCCCOc1ccc(-c2nnc(-c3ccncc3)o2)cc1 | 0.94 | 6.05% (inactive)
42 | CCNc1nc(NC(C)(C)C)nc(SC(C(C)=O)C(C)=O)n1 | 1.04 | -4.2% (inactive)
43 | CC[C@]1(C(=O)OC)[C@H]2C(=O)N(C)C(=O)[C@H]2[C@H]2CN(C)C(=NC3CCCCC3)N21 | 0.984 | 1.6% (inactive)
44 | O=C(Nc1ccc2c(c1)N(Cc1ccccc1)C(=O)c1ccccc1S2)NC1CC1 | 2.45 | -145% (active)
45 | Cc1cc(NC(=O)Nc2cccc(Cl)c2)n(-c2ccccc2)n1 | 1.97 | -97.1% (active)
46 | CC(C)CNC(=O)c1ccccc1NC(=O)Nc1ccccc1 | 0.949 | 5.15% (inactive)
47 | COc1ccc(CCn2c(C)cc(C(=O)CSc3nnc(N)s3)c2C)cc1 | 0.959 | 4.1% (inactive)
48 | CCc1ccc(NC(=S)NC2CC3CCCC(C2)N3Cc2ccccc2)cc1 (configuration not stated) | 2.7 | -170% (active)
49 | CCc1cccc(CC)c1NC(=O)CSc1nc2ccc(N3C(=O)C4C5C=CC(C5)C4C3=O)cc2s1 (configuration not stated) | 0.959 | 4.1% (inactive)
50 | Cc1ccc(NC(=O)NCCCc2ccccc2)cc1 | 1.29 | -28.6% (inactive)
51 | O=C(Nc1ccc(Cl)cc1)Nc1cc(S(=O)(=O)N2CCOCC2)ccc1N1CCCC1 | 2.15 | -116% (active)
52 | O=C(O)Cn1c(SCc2cccc3ccccc23)nc2ccccc21 | 1.09 | -9.2% (inactive)

Row | SMILES | activation factor | activity change, negative = activation
53 | Cc1nc(CC(=O)Nc2nc(-c3ccccc3)cs2)cs1 | 0.961 | 3.9% (inactive)
54 | Cc1cc(C)cc(NC(=O)NCc2c(-c3ccccc3)noc2C)c1 | 2.73 | -173% (active)
55 | CCOc1ccccc1NC(=O)c1cccc(NC(=O)CC(c2ccccc2)c2ccccc2)c1 | 1.39 | -39.4% (inactive)
56 | Cc1ccc(SCCCn2cnc3ccccc3c2=O)cc1 | 0.958 | 4.25% (inactive)
57 | CC(C)(C)c1ccc(NC(=O)NC2CCCc3ccccc32)cc1 (configuration not stated) | 3.53 | -253% (active)
58 | CC(C)c1ccc(NC(=S)NCc2ccc3c(c2)OCO3)cc1 | 1.36 | -36.3% (inactive)
59 | C=CCn1c(C)cc(C(=O)COC(=O)COc2ccccc2C#N)c1C | 0.919 | 8.05% (inactive)
60 | S=C(NCC1COc2ccccc2O1)Nc1ccc(Br)cc1 (configuration not stated) | 1.68 | -68.1% (inactive)
61 | Cc1ccc(C(=O)NC(Cc2cccc(C(F)(F)F)c2)C(=O)O)cc1 (configuration not stated) | 1.14 | -13.9% (inactive)
62 | Cc1cccc(CCNC(=O)CCc2c(C)nc3ncnn3c2C)c1 | 0.906 | 9.35% (inactive)
63 | CCSc1nnc(NC(=O)CCNS(=O)(=O)c2cc(Br)cnc2N)s1 | 0.825 | 17.4% (inactive)
64 | O=C(Nc1cccc(-c2cccc(Cl)c2)c1)C1CCN(Cc2ccc(CO)o2)CC1 | 2.61 | -161% (active)
65 | C=CCONC(=O)Cc1ccccc1 | 1.1 | -9.55% (inactive)
66 | C#CCOCCOCCOCCNc1nc(N2CCN(C(=O)CCCCCCCCCCNC(=O)[C@H](CCCCN)n3cc(C)nn3)CC2)nc(N2CCN(C(=O)CCCCCCCCCCNC(=O)[C@H](CCCN=C(N)N)n3cc(C[C@@H](C)CC)nn3)CC2)n1 | 3.95 | -295% (active)
67 | COc1cccc(NC(=O)N2CCCC2C(=O)NC(C)C)c1 (configuration not stated) | 0.971 | 2.9% (inactive)
68 | CN(C)CCCNC(=O)C[C@H]1C[C@H](C(=O)N2CCCCC2)[C@@]2(CCc3ccccc3)c3[nH]c4cc(-c5ccco5)ccc4c3CCN2C1=O | 1.28 | -28.4% (inactive)
69 | O=C(Nc1ccc2c(c1)CCC2)Nc1ccccc1F | 1.69 | -68.5% (inactive)
70 | Cc1cnc(NC(=O)c2ccco2)s1 | 0.954 | 4.55% (inactive)
71 | COC(=O)c1ccc(NC(=S)NC2CCc3ccccc32)cc1 (configuration not stated) | 1.51 | -50.8% (inactive)
72 | CC(CCc1ccccc1)NC(=O)c1ccncc1 (configuration not stated) | 0.938 | 6.2% (inactive)
73 | Cc1ccc(Cl)cc1NC(=S)NCCCSC1CCCCC1 | 1.29 | -28.8% (inactive)
74 | Cc1ccc(NC(=O)Cn2cccc2)c(C)c1 | 1.01 | -1.25% (inactive)
75 | C#CCOCCOCCOCCNc1nc(N2CCN(C(=O)CCCCCCCCCCNC(=O)Cn3cc(CCCCCN)nn3)CC2)nc(N2CCN(C(=O)CCCCCCCCCCNC(=O)[C@@H](CCSC)n3cc(CCO)nn3)CC2)n1 | 3.56 | -256% (active)
76 | OCCCn1c(-c2ccccc2)n[nH]c1=S | 1.02 | -1.9% (inactive)
